Sm TGR inh: qHTS Assay for the Inhibitors of Schistosoma Mansoni Peroxiredoxins. AID 485364, 2010. hit rate 3% among 360,000. Schistosoma mansoni thioredoxin glutathione reductase (TGR), Q962Y6. Potency, µM (titrated, usually from 114 µM), actives largely listed as inhibitors. purified TGR, DTNB reduction, TNB absorbance 405 nm; also: nearly all actives have a fitted effect of over 60% in size
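TGR 20 nM + NADPH 100 uM (dispensed conc.), cpd preinc 15 min RT; start with NADPH (500 uM addition) then DTNB (15 mM addition). Kinetic TNB absorbance, 405 nm filter. Four-parameter Hill fit across titration.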
SARS PLpro yeast: qHTS of Yeast-based Assay for SARS-CoV PLP; AID 485353, 2010; Potency, µM (highest dose often 32.9 µM), actives largely listed as activators; S. cerevisiae expressing SARS-CoV PLpro, growth rescue; hit rate 0.19% among 330,000; calls by dose curve; also: nearly all actives have a fitted effect of over 55% in size
HCMV inh: qHTS Assay for inhibitors of the human cytomegalovirus (HCMV); hit rate 4.5% among 410,000; AID 1259415, 2018; HFF cells, HCMV-luciferase reporter, 72 h; stronger effect = lower value; activity change, negative = inhibition, % at 57.5 µM; in the data active = activity change below about -60%; inconclusive = no clear call, values can overlap the other calls; inactive = above about -39%
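Compounds were evaluated in HFFs infected with an HCMV luciferase reporter virus (MOI 1 PFU/cell). Luciferase in lysates collected 72 h post infection served as the replication measure.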
Pf growth 96h: Primary qHTS for delayed death inhibitors of the malarial parasite plastid, 96 hour incubation | P. falciparum luciferase reporter growth, 96 h | Potency, µM (doses to about 28.7 µM), usual class: inhibitors | hit rate 6.9% among 320,000 | AID 504834, 2011
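Cell-based qHTS: luciferase-tagged P. falciparum in erythrocytes (2% hematocrit, 0.05% parasitemia final) incubated with compounds for 96 hours, 37 C, 5% CO2; luciferase detection reagent then added and luminescence measured.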
Pf growth 48h: Primary qHTS for delayed death inhibitors of the malarial parasite plastid, 48 hour incubation. P. falciparum luciferase growth in erythrocytes, 48 h. Potency, µM (doses to about 28.7 µM), actives largely listed as inhibitors. hit rate 5.9% among 310,000
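Luminescence readout; reporter = integrated firefly luciferase in P. falciparum. RBC culture at 2% hematocrit, 0.1% parasitemia final, 37 C/5% CO2; decreased signal taken as growth inhibition.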
HCV inhibitor: qHTS Assay for Inhibitors of Hepatitis C Virus (HCV) | Huh7.5.1 HCVcc-Cre infection, luciferase reporter, 44 h | Potency, µM (highest dose often 41.8 µM), hits mostly inhibitors | hit rate 3.4% among 340,000 | AID 651820, 2012
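Infectious HCVcc-Cre (~0.5 moi) was added to cells just after compound, with cells seeded 4 h earlier at 1,000 per well. Luciferase activity after 44 h culture reported infection; substrate was incubated 15 min at room temperature before reading.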
Hits are given with their value. Most compounds without a hit are left out; they make up all but 15% or so of the library. Unless noted, calls follow the shape of the dose curve; as a rule, active = well fitted curve in the direction sought with a large enough effect; inconclusive = small, poorly fitted or top-dose-only effect, or another doubt; inactive = no such curve, though single readings can be large; an effect the other way counts as inactive or inconclusive.

`COc1ccc(C(=O)N2CC3(CC(c4ccc(Cl)cc4)=NO3)C[C@H]2C(=O)NCC(N)=O)cc1` (stereo partly specified) gave Sm TGR inh inconclusive, SARS PLpro yeast inactive, HCMV inh inactive, Pf growth 96h inactive, Pf growth 48h inactive and HCV inhibitor inactive.
Cc1ccc(NC(=O)CN(C)C(=O)COC(=O)C2=COCCO2)cc1 was read as Sm TGR inh inactive, SARS PLpro yeast inactive, HCMV inh inactive, Pf growth 96h inactive, Pf growth 48h inconclusive and HCV inhibitor inactive.
For CCCn1c(SCC(=O)Nc2cccc(S(=O)(=O)NC3=NCCCCC3)c2)nc2ccccc2c1=O the results were Sm TGR inh inactive, SARS PLpro yeast inactive, HCMV inh inactive, Pf growth 96h 6.57µM, Pf growth 48h 8.28µM and HCV inhibitor inactive.
Screening O=C(Nc1ccc(Oc2cccnc2)cc1)C1CCN(Cc2cccc(Cl)c2)CC1 returned Sm TGR inh inactive, SARS PLpro yeast inactive, HCMV inh -79, Pf growth 96h inactive, Pf growth 48h inconclusive and HCV inhibitor inconclusive.
For CN(Cc1ccccc1)C(=O)c1ccc(NC(=O)Cc2cccc(NC(=O)C3CCCN(C(=O)CCc4ccccc4)C3)c2)cc1 (stereo unspecified) the results were Sm TGR inh inactive, SARS PLpro yeast inactive, HCMV inh -68.4, Pf growth 96h 1.47µM, Pf growth 48h 3.7µM and HCV inhibitor inconclusive.
Screening COc1ccc(Cn2c(=N)c(C(=O)NCC3CCCO3)cc3c(=O)n4ccccc4nc32)cc1 (stereo unspecified) returned Sm TGR inh inactive, SARS PLpro yeast inactive, HCMV inh inactive, Pf growth 96h inconclusive, Pf growth 48h inconclusive and HCV inhibitor inactive.
`O=C1CC(NC23CC4CC(CC(C4)C2)C3)C(=O)N1c1ccc2c(c1)OCO2` (stereo unspecified) gave Sm TGR inh 45µM, SARS PLpro yeast inactive, HCMV inh inactive, Pf growth 48h inactive and HCV inhibitor inactive.
CC(C)NS(=O)(=O)c1ccc(CCC(=O)NCc2ccccn2)cc1 was read as Sm TGR inh 100µM, SARS PLpro yeast inactive, HCMV inh inactive, Pf growth 96h inactive, Pf growth 48h inactive and HCV inhibitor inactive.
Screening CC1Cc2ccccc2N1C(=O)CSc1nc2ccc(NC(=O)COc3ccccc3)cc2s1 (stereo unspecified) returned Sm TGR inh inactive and HCMV inh inactive.
`CCOC(=O)C1(C(=O)OCC)NC(=O)CC1C(C)C` (stereo unspecified) gave HCMV inh inactive and HCV inhibitor inactive.
For C=CCn1c(Cc2c[nH]c3ccccc23)n[nH]c1=S the results were Sm TGR inh inactive, SARS PLpro yeast inactive, HCMV inh inactive, Pf growth 96h inactive, Pf growth 48h 13.1µM and HCV inhibitor inactive.
`COC(=O)C1=C(C)N(Cc2ccc(OC)cc2)C(=O)C1` gave Sm TGR inh inactive, SARS PLpro yeast inactive, HCMV inh inactive, Pf growth 96h inconclusive, Pf growth 48h inconclusive and HCV inhibitor inactive.
Screening Cn1c(-n2cccc2)c(-c2c(-c3ccccc3)[nH]c3c2c(=O)[nH]c(=O)n3C)c(=O)[nH]c1=O returned Sm TGR inh inactive, SARS PLpro yeast inactive, HCMV inh inactive, Pf growth 96h inactive and Pf growth 48h inactive.
For COc1ccccc1-c1cn[nH]c1-c1ccc(OCc2ccccc2F)cc1O the results were Sm TGR inh inactive, SARS PLpro yeast inactive, HCMV inh inactive, Pf growth 96h 3.7µM, Pf growth 48h 7.4µM and HCV inhibitor inactive.
Screening O=C(NCC1CCCO1)C1C2C=CC3(CN(Cc4cccs4)C(=O)C13)O2 (stereo unspecified) returned Sm TGR inh inactive, SARS PLpro yeast inactive, HCMV inh inactive, Pf growth 96h 4.7µM, Pf growth 48h inactive and HCV inhibitor inactive.
For CCOCCn1ccc2c(OCC(=O)NCc3ccccc3)cccc2c1=O the results were Sm TGR inh inactive, SARS PLpro yeast inactive, HCMV inh inactive, Pf growth 96h inactive, Pf growth 48h inconclusive and HCV inhibitor inactive.
`COc1ccc(NC(=O)CN(C)C(=O)c2cn(-c3ccccc3)nc2-c2cccnc2)cc1` gave Sm TGR inh inactive, HCMV inh inactive, Pf growth 96h inconclusive, Pf growth 48h 8.3µM and HCV inhibitor inactive.
`CC(C)=CC1C(C(=O)OC(C#N)c2cccc(Oc3ccccc3)c2)C1(C)C` (stereo unspecified) gave HCMV inh inactive.
Screening O=C(NCC1CC1)c1cc(-c2ccccc2)nn1CC1CC(c2cccc([N+](=O)[O-])c2)=NO1 (stereo unspecified) returned HCV inhibitor inactive.
